Unmarked numbers belong to inactive results. For part of these data: Results with a measured potency or affinity are listed apart. Active and inactive are the calls of the source. Unless noted, how the calls were made is not given here.
Experiments:
[1] = antimalarial activity against Dd2 strain (AID 2302;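 active means growth inhibition above 50% at the single 2 µM test dose, taken to imply half-maximal potency below 2 µM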;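 further: 0% = DMSO untreated growth and 100% = chloroquine plus artemisinin killed control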); conditions: P. falciparum Dd2 in RBCs, LDH growth readout, 72 h; at 2 µM; hits give high values
[2] = human hepatoma cell viability loss – ATP luminescence, cytotoxicity control for P. falciparum antimalarial project, primary screen (AID 2303;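 active means inhibition above 50%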;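 further: 0% = DMSO wells and 100% = digitonin-killed cells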); conditions: HepG2 viability, 24-48 h, at 10 µM, hits give high values
[3] = target: L-lactate dehydrogenase (Plasmodium falciparum (isolate CDC / Honduras)) (UniProt Q27743); assay: PfLDH activity inhibition – cell lysate, 3D7 strain, counter-screen for P. falciparum growth inhibition project (AID 2304);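 further: 0% = vehicle and 100% = reference inhibitor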; conditions: P. falciparum 3D7 crude extract, LDH APAD/NBT absorbance; at 2 µM; hits give high values
[4] = inhibition of 3D7 malaria parasite growth – strain 3D7 (AID 2306);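 further: 0% = DMSO wells and 100% = chloroquine plus artemisinin control wells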; conditions: P. falciparum 3D7 erythrocytic growth, LDH absorbance, 72 h; at 2 µM; hits give high values
[5] = target: Calcium-dependent protein kinase 1 (Plasmodium falciparum (isolate 3D7)) (UniProt P62344); assay: PfCDPK1 kinase inhibitors, biochemical, TCAMS library (AID 1159585; cut-off not given, nearly all actives have IC50 up to about 0.98 µM;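 further: inhibitors leave more ATP so luminescence rises with inhibition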); conditions: recombinant PfCDPK1, Kinase-Glo ATP depletion luminescence
[6] = target: Plasmodium falciparum protein kinase 6 (PK6, PF3D7_1337100) (UniProt Q8IDW1); assay: PfPK6 kinase inhibitors, biochemical, TCAMS library (AID 1159586); conditions: recombinant PfPK6, Kinase-Glo ATP depletion luminescence
[7] = target: Protein kinase 7 (PK7), Plasmodium falciparum 3D7 (PF3D7_0213400) (UniProt Q7YTF7); assay: inhibition of Plasmodium PK7 catalytic activity – biochemical, TCAMS antimalarial set, Kinase-Glo luminescence (AID 1159587); conditions: recombinant PfPK7, Kinase-Glo ATP depletion luminescence
[8] = target: Calcium-dependent protein kinase 4 (Plasmodium falciparum (isolate 3D7)) (UniProt Q8IBS5); assay: PfCDPK4 kinase inhibitors, biochemical, TCAMS library (AID 1159588; cut-off not given, nearly all actives have IC50 up to about 0.91 µM); conditions: recombinant PfCDPK4, Kinase-Glo ATP depletion luminescence
Chain of Calcium-dependent protein kinase 4 (Plasmodium falciparum (isolate 3D7)) (Q8IBS5 whole entry, looked up): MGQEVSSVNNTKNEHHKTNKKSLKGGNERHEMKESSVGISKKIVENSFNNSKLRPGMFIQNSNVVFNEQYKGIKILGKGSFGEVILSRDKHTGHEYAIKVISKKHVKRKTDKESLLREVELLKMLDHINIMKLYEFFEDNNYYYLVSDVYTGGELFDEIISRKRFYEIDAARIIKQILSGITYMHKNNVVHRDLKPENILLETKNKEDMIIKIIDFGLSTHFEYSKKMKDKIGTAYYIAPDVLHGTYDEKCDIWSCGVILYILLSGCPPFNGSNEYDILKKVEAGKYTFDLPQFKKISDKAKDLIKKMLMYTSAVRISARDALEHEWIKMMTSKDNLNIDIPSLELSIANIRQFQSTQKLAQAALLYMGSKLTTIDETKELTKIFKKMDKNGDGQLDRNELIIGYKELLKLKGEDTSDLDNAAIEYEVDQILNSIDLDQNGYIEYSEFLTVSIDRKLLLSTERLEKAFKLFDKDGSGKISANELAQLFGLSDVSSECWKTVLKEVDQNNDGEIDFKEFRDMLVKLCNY

Chain of L-lactate dehydrogenase (Plasmodium falciparum (isolate CDC / Honduras)) (Q27743 whole entry, looked up): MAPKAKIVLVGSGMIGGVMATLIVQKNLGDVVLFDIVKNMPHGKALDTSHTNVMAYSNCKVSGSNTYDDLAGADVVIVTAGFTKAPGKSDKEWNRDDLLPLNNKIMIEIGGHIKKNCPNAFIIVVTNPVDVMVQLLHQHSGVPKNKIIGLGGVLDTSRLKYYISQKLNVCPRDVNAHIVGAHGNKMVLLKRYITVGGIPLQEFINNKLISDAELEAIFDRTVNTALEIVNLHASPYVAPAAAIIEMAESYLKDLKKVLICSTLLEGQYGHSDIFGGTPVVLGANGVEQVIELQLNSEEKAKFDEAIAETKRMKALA
Chain of Protein kinase 7 (PK7), Plasmodium falciparum 3D7 (PF3D7_0213400) (Q7YTF7 1-343): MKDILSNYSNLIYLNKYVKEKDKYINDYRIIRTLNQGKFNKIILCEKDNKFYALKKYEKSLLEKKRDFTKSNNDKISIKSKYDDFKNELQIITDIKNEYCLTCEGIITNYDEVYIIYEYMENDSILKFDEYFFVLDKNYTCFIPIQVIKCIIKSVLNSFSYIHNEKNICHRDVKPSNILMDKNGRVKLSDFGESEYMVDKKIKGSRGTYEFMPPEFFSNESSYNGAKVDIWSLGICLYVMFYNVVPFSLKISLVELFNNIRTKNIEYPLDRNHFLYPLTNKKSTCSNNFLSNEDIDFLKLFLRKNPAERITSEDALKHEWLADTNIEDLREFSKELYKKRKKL
Chain of Plasmodium falciparum protein kinase 6 (PK6, PF3D7_1337100) (Q8IDW1 1-305): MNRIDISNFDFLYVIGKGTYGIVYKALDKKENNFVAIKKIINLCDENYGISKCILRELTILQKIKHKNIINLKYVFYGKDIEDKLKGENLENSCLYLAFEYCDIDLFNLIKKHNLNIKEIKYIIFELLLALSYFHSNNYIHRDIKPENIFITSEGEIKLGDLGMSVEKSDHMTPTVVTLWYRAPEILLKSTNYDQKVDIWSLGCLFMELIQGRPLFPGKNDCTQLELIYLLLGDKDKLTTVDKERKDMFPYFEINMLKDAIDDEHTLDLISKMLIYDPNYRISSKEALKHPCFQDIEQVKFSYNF
Chain of Calcium-dependent protein kinase 1 (Plasmodium falciparum (isolate 3D7)) (P62344 whole entry, looked up): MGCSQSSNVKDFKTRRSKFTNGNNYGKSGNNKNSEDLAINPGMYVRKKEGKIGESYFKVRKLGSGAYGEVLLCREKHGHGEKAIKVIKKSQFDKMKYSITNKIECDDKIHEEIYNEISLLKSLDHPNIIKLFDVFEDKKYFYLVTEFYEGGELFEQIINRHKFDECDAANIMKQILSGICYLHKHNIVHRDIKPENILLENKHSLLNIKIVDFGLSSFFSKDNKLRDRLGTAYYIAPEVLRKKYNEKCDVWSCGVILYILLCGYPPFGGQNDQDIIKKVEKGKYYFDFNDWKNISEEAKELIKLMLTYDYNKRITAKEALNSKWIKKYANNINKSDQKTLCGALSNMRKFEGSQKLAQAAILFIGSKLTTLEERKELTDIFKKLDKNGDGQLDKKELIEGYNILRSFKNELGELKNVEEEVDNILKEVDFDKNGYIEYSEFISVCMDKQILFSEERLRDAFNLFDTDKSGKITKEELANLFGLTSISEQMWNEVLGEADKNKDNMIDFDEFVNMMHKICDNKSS

Compound | growth inhibition [1] | inhibition [2] | inhibition [3] [%] | growth inhibition [4] | outcome [5] | outcome [6] | outcome [7] | outcome [8]
CCCn1c(Sc2ccc(C#N)c([N+](=O)[O-])c2)nnc1-c1cc(OC)cc(OC)c1 | 79% (active) | 24% | 6 | 98% (active) | inactive | inactive | inactive | inactive
O=C(C=Cc1cn(-c2ccccc2)nc1-c1cccs1)N1CCN(c2ccncc2)CC1 | 61% (active) | 31% | 1 | 100% (active) | inactive | inactive | inactive | inactive
CN1CCCN(Cc2ccc(-c3cccc(NC(=O)c4ccc(F)cc4)c3)cc2)CC1 | 8% | 29% | 1 | 89% (active) | inactive | inactive | inactive | inactive
O=C(/C=C/c1ccc(Cl)c(Cl)c1)NCCCCCN1CCC(NC(=O)Nc2ccccc2Cl)CC1 | 23% | 56% (active) | 3 | 102% (active) | inactive | inactive | inactive | inactive
CC(=O)Nc1cccc(C(=O)Nc2cccc(-c3cccc(-c4nc5ccccc5[nH]4)c3)c2)c1 | 66% (active) | 41% | -5 | 100% (active) | inactive | inactive | inactive | inactive
Cc1cc(-c2ccc(O)c(CNC3CCCCC3)c2)cnc1N | 100% (active) | 27% | -4 | 102% (active) | inactive | inactive | inactive | inactive
